In article PMC7862700, “An all-to-all approach to the identification of sequence-specific readers for epigenetic DNA modifications on cytosine”:

How the values were obtained:
Assay in all cases: DAPPL (digital affinity profiling via proximity ligation, sequencing); 10 mM Tris-HCl pH 7.5, 50 mM NaCl, 1 mM DTT, 4% glycerol, room temperature, 30 min; GST-TFs on glutathione beads, 16-mer random dsDNA library, 0.1% formaldehyde crosslink after washing; high values mean tight binding
[1] = target: T1, FEV (Homo sapiens, UniProt Q99581 1-238); conditions: protein: recombinant; tags: N-terminal GST; dsDNA, one strand shown
T1 sequence: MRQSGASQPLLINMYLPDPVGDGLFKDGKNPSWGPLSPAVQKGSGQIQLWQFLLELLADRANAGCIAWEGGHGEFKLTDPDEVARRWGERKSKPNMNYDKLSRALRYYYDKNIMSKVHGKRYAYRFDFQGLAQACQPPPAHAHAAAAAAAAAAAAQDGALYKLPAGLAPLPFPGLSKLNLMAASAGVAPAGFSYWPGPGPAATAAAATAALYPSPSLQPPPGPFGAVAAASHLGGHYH
Summary of the method: (§1)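 Human transcription factors fused to GST were expressed in yeast, captured on glutathione beads, given DNA barcodes and pooled with a GST-only negative control. Pools were incubated with 200 nmole of a 16-mer random double-stranded DNA library in Tris/NaCl/DTT/glycerol buffer at room temperature for 30 min. They were then washed, crosslinked with 0.1% formaldehyde, proximity-ligated (BsaI/T4 ligase, 1 h, 37 °C), PCR-amplified and sequenced on an Illumina NextSeq500. Binding signal is each 6-mer's read frequency for a factor divided by its frequency for the GST control.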

[2] = target: ETV5 (Homo sapiens, UniProt P41161 1-510); conditions: protein: recombinant; tags: N-terminal GST; dsDNA, one strand shown
Summary of the method: as §1

[3] = target: HSF1 (Homo sapiens, UniProt Q00613 1-529); conditions: protein: recombinant; tags: N-terminal GST; chain copies: 3; dsDNA, one strand shown
Summary of the method: as §1

[4] = target: T2, SPIC (Homo sapiens, UniProt Q8N5J4 1-248); conditions: protein: recombinant; tags: N-terminal GST; dsDNA, one strand shown
T2 sequence: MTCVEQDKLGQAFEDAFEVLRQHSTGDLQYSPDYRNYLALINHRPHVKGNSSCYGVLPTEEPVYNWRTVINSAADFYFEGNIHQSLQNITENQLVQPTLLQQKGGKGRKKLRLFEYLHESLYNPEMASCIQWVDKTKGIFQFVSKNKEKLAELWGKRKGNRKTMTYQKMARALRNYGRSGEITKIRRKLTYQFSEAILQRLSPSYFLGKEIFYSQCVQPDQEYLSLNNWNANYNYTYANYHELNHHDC
Summary of the method: as §1

[5] = target: ELF4 (Homo sapiens, UniProt Q99607 1-663); conditions: protein: recombinant; tags: N-terminal GST; dsDNA, one strand shown
Summary of the method: as §1

[6] = target: T3, ELK4 (Homo sapiens, UniProt P28324-2 1-405); conditions: protein: recombinant; tags: N-terminal GST; dsDNA, one strand shown
T3 sequence: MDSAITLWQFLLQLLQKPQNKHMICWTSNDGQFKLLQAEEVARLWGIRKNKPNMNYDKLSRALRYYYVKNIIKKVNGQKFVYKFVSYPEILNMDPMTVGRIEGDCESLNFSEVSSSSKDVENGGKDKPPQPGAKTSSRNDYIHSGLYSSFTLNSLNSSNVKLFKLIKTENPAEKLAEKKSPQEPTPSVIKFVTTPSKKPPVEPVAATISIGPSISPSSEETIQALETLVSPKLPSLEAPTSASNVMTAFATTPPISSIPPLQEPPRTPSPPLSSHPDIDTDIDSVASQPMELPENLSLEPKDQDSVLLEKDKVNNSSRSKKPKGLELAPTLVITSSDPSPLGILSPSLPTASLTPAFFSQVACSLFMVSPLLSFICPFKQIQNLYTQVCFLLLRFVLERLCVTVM
Summary of the method: as §1

[7] = target: T4, ETV2 (Homo sapiens, UniProt O00321 1-342); conditions: protein: recombinant; tags: N-terminal GST; dsDNA, one strand shown
T4 sequence: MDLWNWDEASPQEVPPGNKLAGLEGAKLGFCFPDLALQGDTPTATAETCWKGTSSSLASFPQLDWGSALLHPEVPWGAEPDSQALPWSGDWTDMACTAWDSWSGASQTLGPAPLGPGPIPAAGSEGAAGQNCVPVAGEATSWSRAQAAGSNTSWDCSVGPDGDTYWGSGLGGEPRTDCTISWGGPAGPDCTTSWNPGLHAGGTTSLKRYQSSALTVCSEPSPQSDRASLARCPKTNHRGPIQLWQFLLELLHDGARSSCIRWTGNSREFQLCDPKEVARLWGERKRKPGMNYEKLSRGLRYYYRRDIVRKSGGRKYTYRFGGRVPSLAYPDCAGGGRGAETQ
Summary of the method: as §1

[8] = target: T5, ELF3 (Homo sapiens, UniProt P78545 1-371); conditions: protein: recombinant; tags: N-terminal GST; dsDNA, one strand shown
T5 sequence: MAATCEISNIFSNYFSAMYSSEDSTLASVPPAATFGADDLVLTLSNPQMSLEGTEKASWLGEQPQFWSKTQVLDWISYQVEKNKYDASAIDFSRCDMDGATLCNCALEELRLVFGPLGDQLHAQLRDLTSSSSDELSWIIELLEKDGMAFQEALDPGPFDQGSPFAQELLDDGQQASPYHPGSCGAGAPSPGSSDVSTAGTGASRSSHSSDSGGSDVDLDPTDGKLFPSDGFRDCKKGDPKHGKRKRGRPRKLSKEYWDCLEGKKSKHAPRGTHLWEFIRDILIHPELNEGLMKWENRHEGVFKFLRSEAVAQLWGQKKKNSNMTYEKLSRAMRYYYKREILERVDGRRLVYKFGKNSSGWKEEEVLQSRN
Summary of the method: as §1

[9] = target: CRX (Homo sapiens, UniProt O43186 1-299); conditions: protein: recombinant; tags: N-terminal GST; dsDNA, one strand shown
Summary of the method: as §1

[10] = target: ETV1 (Homo sapiens, UniProt P50549 1-477); conditions: protein: recombinant; tags: N-terminal GST; dsDNA, one strand shown
Summary of the method: as §1

[11] = target: T6, ERF (Homo sapiens, UniProt P50548 1-548); conditions: protein: recombinant; tags: N-terminal GST; dsDNA, one strand shown
T6 sequence: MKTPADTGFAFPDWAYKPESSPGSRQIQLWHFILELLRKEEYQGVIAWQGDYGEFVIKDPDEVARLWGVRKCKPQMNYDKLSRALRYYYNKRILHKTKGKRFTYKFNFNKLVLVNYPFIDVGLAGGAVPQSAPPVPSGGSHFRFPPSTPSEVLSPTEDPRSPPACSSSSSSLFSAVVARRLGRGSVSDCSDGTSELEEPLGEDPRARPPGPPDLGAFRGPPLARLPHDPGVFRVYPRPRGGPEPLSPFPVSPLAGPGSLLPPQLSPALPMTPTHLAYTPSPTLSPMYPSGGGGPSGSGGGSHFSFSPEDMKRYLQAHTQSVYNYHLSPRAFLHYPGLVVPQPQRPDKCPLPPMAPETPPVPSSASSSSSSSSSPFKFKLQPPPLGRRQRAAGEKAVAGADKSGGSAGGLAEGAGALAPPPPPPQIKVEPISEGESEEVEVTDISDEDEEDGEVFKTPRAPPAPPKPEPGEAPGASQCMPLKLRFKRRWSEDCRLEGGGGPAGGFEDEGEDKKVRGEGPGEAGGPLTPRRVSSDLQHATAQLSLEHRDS
Summary of the method: as §1

[12] = target: T7, ETV3L (Homo sapiens, UniProt Q6ZN32 1-361); conditions: protein: recombinant; tags: N-terminal GST; dsDNA, one strand shown
T7 sequence: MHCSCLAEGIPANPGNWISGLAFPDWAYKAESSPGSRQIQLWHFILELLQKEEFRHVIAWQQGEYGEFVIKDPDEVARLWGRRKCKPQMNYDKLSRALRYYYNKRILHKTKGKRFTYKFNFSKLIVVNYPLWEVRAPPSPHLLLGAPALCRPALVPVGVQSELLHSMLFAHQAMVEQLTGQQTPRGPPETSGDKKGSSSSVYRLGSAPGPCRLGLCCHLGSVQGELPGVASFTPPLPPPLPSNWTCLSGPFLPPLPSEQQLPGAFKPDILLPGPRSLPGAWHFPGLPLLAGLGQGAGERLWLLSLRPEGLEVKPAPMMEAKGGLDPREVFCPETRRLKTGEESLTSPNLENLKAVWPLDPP
Summary of the method: as §1

[13] = target: T8, ETS2 (Homo sapiens, UniProt P15036 1-469); conditions: protein: recombinant; tags: N-terminal GST; dsDNA, one strand shown
T8 sequence: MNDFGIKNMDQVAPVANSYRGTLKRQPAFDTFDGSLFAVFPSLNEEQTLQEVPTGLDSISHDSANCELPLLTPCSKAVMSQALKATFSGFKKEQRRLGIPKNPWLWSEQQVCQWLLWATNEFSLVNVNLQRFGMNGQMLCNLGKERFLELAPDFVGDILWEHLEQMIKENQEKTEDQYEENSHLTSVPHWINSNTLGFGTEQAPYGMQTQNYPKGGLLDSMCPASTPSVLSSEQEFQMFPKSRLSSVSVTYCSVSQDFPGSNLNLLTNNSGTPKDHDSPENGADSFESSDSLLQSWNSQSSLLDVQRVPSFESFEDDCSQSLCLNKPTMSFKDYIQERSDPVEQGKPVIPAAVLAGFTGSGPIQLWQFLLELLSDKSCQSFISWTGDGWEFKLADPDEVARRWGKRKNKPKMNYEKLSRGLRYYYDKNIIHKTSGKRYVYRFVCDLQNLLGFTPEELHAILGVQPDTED
Summary of the method: as §1

[14] = target: T9, SPDEF (Homo sapiens, UniProt O95238 1-335); conditions: protein: recombinant; tags: N-terminal GST; dsDNA, one strand shown
T9 sequence: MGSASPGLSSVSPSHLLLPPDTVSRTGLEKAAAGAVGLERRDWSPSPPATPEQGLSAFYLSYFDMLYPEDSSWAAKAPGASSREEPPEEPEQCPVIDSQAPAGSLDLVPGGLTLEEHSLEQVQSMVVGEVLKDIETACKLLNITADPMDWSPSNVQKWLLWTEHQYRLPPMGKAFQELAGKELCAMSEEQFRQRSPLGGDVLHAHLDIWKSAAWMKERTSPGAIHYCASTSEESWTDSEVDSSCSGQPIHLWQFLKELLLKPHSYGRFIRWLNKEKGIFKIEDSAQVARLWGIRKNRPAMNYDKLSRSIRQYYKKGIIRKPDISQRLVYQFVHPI
Summary of the method: as §1

[15] = target: T10, ETV7 (Homo sapiens, UniProt Q9Y603 1-341); conditions: protein: recombinant; tags: N-terminal GST; dsDNA, one strand shown
T10 sequence: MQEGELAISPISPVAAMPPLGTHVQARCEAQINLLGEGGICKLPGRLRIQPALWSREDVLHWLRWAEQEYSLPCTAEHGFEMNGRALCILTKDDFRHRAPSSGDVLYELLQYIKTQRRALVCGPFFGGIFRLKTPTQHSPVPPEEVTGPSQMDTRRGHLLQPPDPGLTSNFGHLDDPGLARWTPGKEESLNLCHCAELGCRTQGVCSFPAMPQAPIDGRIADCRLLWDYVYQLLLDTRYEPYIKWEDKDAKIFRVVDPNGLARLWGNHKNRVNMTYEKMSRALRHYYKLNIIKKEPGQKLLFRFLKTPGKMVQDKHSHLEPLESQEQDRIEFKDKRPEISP
Summary of the method: as §1

[16] = target: T11, ELF5 (Homo sapiens, UniProt Q9UKW6-2 1-255); conditions: protein: recombinant; tags: N-terminal GST; dsDNA, one strand shown
T11 sequence: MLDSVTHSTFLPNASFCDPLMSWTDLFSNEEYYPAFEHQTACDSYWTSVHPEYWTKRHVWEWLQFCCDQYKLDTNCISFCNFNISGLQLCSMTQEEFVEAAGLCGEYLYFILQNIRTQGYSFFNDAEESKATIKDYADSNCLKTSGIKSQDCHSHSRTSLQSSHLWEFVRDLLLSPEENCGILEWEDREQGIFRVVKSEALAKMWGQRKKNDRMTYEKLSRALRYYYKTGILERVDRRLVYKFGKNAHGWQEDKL
Summary of the method: as §1

[17] = target: T12, ETV3 (Homo sapiens, UniProt P41162-2 1-143); conditions: protein: recombinant; tags: N-terminal GST; dsDNA, one strand shown
T12 sequence: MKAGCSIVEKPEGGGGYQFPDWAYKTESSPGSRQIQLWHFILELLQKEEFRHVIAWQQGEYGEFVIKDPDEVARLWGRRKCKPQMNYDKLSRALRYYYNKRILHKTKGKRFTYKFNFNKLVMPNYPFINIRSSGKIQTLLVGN
Summary of the method: as §1

[18] = target: ETV6 (Homo sapiens, UniProt P41212 1-452); conditions: protein: recombinant; tags: N-terminal GST; dsDNA, one strand shown
Summary of the method: as §1

CRX, sequence (O43186 whole entry): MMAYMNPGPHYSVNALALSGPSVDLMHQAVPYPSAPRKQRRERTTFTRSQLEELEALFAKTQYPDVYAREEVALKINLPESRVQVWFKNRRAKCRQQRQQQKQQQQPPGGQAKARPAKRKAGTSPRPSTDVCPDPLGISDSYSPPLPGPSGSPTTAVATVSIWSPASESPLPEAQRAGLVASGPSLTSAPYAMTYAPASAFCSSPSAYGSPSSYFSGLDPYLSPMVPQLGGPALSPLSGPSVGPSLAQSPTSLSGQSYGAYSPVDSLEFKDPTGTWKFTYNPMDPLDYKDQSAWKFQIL
ETV1, sequence (P50549 whole entry): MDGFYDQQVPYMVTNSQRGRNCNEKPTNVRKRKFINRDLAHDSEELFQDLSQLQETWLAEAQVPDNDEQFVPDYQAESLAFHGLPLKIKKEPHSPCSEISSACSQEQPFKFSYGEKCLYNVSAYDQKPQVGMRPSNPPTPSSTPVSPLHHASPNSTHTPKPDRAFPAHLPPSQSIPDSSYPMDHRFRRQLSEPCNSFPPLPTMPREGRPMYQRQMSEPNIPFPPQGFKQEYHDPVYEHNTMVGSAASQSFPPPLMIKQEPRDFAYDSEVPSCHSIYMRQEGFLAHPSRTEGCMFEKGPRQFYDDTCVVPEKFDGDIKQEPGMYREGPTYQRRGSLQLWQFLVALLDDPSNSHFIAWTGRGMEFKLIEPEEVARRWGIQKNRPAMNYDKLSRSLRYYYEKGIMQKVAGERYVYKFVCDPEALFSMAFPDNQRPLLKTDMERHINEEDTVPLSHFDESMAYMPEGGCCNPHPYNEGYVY
ELF4, sequence (Q99607 whole entry): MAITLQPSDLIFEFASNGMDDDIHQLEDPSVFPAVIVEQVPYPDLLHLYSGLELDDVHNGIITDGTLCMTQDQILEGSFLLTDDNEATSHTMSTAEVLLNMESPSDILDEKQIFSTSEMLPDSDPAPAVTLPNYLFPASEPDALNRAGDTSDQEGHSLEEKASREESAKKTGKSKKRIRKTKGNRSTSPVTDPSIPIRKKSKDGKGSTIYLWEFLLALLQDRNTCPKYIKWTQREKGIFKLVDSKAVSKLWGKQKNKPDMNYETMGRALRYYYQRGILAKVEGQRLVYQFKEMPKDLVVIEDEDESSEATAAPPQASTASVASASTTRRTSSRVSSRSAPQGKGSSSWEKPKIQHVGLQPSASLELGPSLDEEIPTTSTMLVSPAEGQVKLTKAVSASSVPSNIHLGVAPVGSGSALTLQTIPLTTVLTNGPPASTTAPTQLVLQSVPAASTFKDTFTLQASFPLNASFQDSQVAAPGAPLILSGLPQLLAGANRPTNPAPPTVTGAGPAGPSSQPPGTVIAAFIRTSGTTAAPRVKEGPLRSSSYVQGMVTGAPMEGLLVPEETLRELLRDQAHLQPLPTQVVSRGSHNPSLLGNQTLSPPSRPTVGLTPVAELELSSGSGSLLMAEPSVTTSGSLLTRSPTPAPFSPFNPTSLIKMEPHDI
ETV5, sequence (P41161 whole entry): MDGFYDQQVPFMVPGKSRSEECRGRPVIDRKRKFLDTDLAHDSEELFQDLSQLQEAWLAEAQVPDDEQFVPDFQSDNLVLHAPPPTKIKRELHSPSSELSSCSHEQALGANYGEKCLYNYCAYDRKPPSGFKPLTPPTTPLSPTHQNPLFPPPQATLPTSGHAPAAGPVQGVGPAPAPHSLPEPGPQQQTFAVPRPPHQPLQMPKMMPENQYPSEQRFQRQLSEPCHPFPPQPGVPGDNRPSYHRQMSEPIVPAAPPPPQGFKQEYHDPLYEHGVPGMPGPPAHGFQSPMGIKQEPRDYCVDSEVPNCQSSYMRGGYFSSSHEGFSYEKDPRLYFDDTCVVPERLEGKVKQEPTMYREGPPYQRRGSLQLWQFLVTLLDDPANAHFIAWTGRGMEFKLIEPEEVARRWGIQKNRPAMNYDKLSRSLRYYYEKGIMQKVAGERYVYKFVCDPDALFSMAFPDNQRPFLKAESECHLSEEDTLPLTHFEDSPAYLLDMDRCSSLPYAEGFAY
HSF1, sequence (Q00613 whole entry): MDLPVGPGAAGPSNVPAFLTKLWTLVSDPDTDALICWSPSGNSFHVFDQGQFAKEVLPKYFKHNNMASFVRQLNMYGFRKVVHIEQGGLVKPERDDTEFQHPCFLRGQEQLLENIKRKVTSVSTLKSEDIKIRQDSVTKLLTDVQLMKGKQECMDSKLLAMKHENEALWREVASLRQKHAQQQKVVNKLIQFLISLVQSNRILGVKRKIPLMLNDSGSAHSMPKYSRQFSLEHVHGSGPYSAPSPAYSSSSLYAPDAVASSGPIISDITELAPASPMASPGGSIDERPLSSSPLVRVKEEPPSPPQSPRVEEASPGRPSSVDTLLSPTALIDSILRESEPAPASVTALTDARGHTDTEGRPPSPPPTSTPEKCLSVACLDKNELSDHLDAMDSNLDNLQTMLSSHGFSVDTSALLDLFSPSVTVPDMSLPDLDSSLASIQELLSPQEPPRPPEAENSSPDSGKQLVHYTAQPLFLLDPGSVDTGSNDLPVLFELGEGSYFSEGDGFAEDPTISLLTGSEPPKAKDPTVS
ETV6, sequence (P41212 whole entry): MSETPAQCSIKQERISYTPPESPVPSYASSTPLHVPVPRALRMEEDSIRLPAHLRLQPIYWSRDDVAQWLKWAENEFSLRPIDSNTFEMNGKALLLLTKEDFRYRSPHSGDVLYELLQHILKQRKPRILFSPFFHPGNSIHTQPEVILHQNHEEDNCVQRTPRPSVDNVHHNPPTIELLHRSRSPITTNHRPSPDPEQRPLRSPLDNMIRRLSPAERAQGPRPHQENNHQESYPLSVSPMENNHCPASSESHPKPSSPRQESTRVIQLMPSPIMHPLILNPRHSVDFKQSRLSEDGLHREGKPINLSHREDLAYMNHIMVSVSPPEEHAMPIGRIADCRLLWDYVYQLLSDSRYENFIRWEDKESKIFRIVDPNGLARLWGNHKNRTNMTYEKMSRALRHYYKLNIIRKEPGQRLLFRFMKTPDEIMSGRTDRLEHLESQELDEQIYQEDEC

CCGAAC
binding signal [1]: 1.25 fold enrichment (6-mer frequency, TF over GST control) | binding signal [2]: 1.27 fold enrichment (6-mer frequency, TF over GST control) | binding signal [3]: 1.54 fold enrichment (6-mer frequency, TF over GST control) | binding signal [4]: 1.32 fold enrichment (6-mer frequency, TF over GST control) | binding signal [5]: 1.26 fold enrichment (6-mer frequency, TF over GST control) | binding signal [6]: 1.25 fold enrichment (6-mer frequency, TF over GST control) | binding signal [7]: 1.36 fold enrichment (6-mer frequency, TF over GST control) | binding signal [8]: 1.25 fold enrichment (6-mer frequency, TF over GST control) | binding signal [9]: 1.17 fold enrichment (6-mer frequency, TF over GST control) | binding signal [10]: 1.19 fold enrichment (6-mer frequency, TF over GST control) | binding signal [11]: 1.23 fold enrichment (6-mer frequency, TF over GST control) | binding signal [12]: 1.27 fold enrichment (6-mer frequency, TF over GST control) | binding signal [13]: 1.26 fold enrichment (6-mer frequency, TF over GST control) | binding signal [14]: 1.28 fold enrichment (6-mer frequency, TF over GST control) | binding signal [15]: 1.14 fold enrichment (6-mer frequency, TF over GST control) | binding signal [16]: 1.21 fold enrichment (6-mer frequency, TF over GST control) | binding signal [17]: 1.18 fold enrichment (6-mer frequency, TF over GST control) | binding signal [18]: 1.28 fold enrichment (6-mer frequency, TF over GST control)
